According to PubChem BioAssay AID651947 (Broad Institute, 2012):
Results with a measured potency or affinity are listed apart. Results filed as inconclusive are left out. Unmarked numbers belong to inactive results.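 The calls were made as follows: active = luminescence drop in HepG2 cells whose fitted half-effect dose is at most twice the top valid dose; inconclusive = flat curve with 30 to 70% signal loss, or unreliable fit; inactive = the rest.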

Assay: HepG2 hepatoma cell viability loss – plate reader, dry powder, cytotoxicity control, dose response (AID 651947)
Details: ATP luminescence (CellTiter-Glo), 48 h, stronger effect = lower value; at 26 µM unless noted

SMILES | max activity
Clc1ccc(-c2nnc(SCc3ccccc3)o2)cc1 | -50.8%
c1ccc(CSc2nnc(-c3ccccc3)o2)cc1 | -12.1% [at 1.6 µM]
COc1ccc(CSc2nnc(-c3ccccc3)o2)cc1 | -24.9% [at 0.195 µM]
